Results on 59 compounds are retold here after PubChem BioAssay AID2685 (National Center for Advancing Translational Sciences (NCATS), 2010).

Molecules are shown by their SMILES. In all, about 320,000 compounds went through this assay and about 2,100 (0.66%) were called active. About 53% were inconclusive and are not listed. Calls come from the whole dose curve; as a rule, active = well fitted inhibition curve with a large enough effect in the signal ratio, with a control signal flat (not every such curve was filed as active); inconclusive = small, poorly fitted or top-dose-only effect, or effect the other way, or a change in a side signal; inactive = flat fitted curve, though single readings scatter; the % refers to the signal ratio. The full list was thinned out, with actives kept by preference.
Potency is the fitted concentration of half-maximal effect.

A short description of this experiment: qHTS Assay for Lipid Storage Modulators in Drosophila S3 Cells.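 For cell number change: cells counted by Cell Tracker Red CMTPX staining in the red channel.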 As to conditions: BODIPY lipid droplet fluorescence, 18-24 h, cells fed with added oleic acid; cell number change: measured here: cell count max response; series mostly up to 46.1 µM. The essentials:
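Laser-scanning cytometry quantifies lipid droplet accumulation (500–530 nm total intensity; droplet/cell object ratio) in oleic acid-fed (400 uM added) Drosophila S3 cells treated with a concentration series. 20 uM Triacsin C defined 100% inhibition.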
Turning to `COC(=O)c1ccncc1C(=O)Nc1ccc(Oc2ncc(C(F)(F)F)cc2Cl)cc1`, the Potency result was “inactive” and the cell number change was -10.1%. In the case of `O=[N+]([O-])c1ccc(-c2ccc(/C=N/Nc3nc(N4CCCC4)nc(N4CCCC4)n3)o2)cc1`, the Potency result was “inactive” and the cell number change came to -13%. Regarding `O=C(CN1CCc2ccccc21)NC(=O)NCc1ccccc1`, the Potency result is “inactive”. Take `O=C(O)CCc1ccc(-c2cccs2)n1NC(=O)c1ccc(O)cc1`: the Potency entry was “inactive” and the cell number change is 6.61%. As for `NC(=O)N/N=C/c1cn(-c2ccccc2)nc1-c1ccccc1`, the Potency entry was “inactive” and the cell number change was 15.1%. For `COc1ccc(-n2c(-c3cccc(C)c3[N+](=O)[O-])n[nH]c2=S)cc1`, the Potency entry is “inactive” and the cell number change is 2.37%. Take `CCC(C)(C)NC(=O)CN(C(=O)c1snc(C(N)=O)c1N)c1ccc2c(c1)OCCO2`: the Potency result was “inactive” and the cell number change is 19.8%. On to `COc1ccc(/C=C2\SC(=Nc3ccccc3OC)NC2=O)cc1`, for which the Potency entry is “inactive” and the cell number change stood at -11.5%.

For `Cc1cccc(C)c1NC(=O)CN(C)C(=O)/C=C/c1cccs1`, the Potency entry was “inactive” and the cell number change was -17%. With `O=C(CN1C(=O)/C(=C/c2cccc(Br)c2)SC1=S)NCCCN1CCOCC1`, the Potency result is “inactive”. For `Cc1ccc(S(=O)(=O)c2nnn(-c3cccc(F)c3)c2N)cc1`, the Potency entry is “inactive” and the cell number change was -21.1%.

Take `O=C(NCCCN1CCOCC1)c1ccccc1`: the Potency is 20.6 µM (active) and the cell number change was -23.2%. On to `N=C(N)Sc1nc(N2CCCCC2)nc(N2CCCCC2)n1`, for which the Potency result is “inactive” and the cell number change is 2.17%. For `CCOC(=O)CC1=NS(=O)(=O)c2ccccc2N1`, the Potency entry was “inactive” and the cell number change came out at 8.13%. In the case of `O=C(Nc1ccc(S(=O)(=O)N2CCc3ccccc32)cc1)C(F)(F)F`, the Potency entry is “inactive” and the cell number change is -4.4%. Turning to `Cc1ccc2[nH]c(=O)c(CN(CCCN(C)C)C(=S)NCCc3ccccc3)cc2c1`, the Potency entry is “inactive” and the cell number change was -4.82%. In the case of `Cc1ccc(NS(=O)(=O)c2cc(C(=O)N3CCN(C)CC3)ccc2C)cc1C`, the Potency result was “inactive”. Consider `CN1c2ccsc2C(O)=C(C(=S)Nc2ccccc2)S1(=O)=O`, for which the Potency was 18.4 µM (active) and the cell number change was 15.4%. For the compound `CC(=O)Nc1ccc(Nc2c([N+](=O)[O-])c(=O)n(-c3ccccc3)c3ccccc23)cc1`, the Potency result is “inactive” and the cell number change is 12.5%. Consider `Cc1nc2c(C(=O)N3CCOCC3)cnn2c(C)c1Cc1ccc(Cl)cc1`, for which the Potency result was “inactive” and the cell number change was -21.6%. Turning to `COc1ccc(N2CCN(c3nc(Cl)nc(N4CCOCC4)n3)CC2)cc1`, the Potency entry is “inactive” and the cell number change amounted to -11.2%. As for `Cc1ccc(NC(=O)c2ccco2)c(NC(=O)c2ccccc2)c1`, the Potency result is “inactive” and the cell number change is 11.5%. In the case of `CC(c1ccccn1)N(CCN(C)C)C(=S)Nc1cccc(F)c1` (stereo not given), the Potency entry is “inactive”. Regarding `CCOC(=O)c1sc(N(Cc2ccccc2)C(=O)COC(=O)c2cnccn2)nc1C`, the Potency entry is “inactive”.

With `COc1ccc(C(=O)O)cc1S(=O)(=O)Nc1cccc(C(F)(F)F)c1`, the Potency was 29.1 µM (active) and the cell number change was -15.9%. As for `CCN(CC)C(=O)C1CCCN(C(=O)c2oc3ccc(C)cc3c2C)C1` (stereo not given), the Potency result was “inactive” and the cell number change is 15.6%. In the case of `O=C(O)CCN=C1CCCc2ccccc2N1`, the Potency entry is “inactive” and the cell number change stood at -7.32%. As for `CN(Cc1ccccc1)S(=O)(=O)c1ccc(OCC(=O)Nc2cccc([N+](=O)[O-])c2)cc1`, the Potency result is “inactive” and the cell number change amounted to 18.8%. In the case of `COc1ccc(C(=S)N2CCOCC2)cc1OC(=O)c1ccccc1Cl`, the Potency entry was “inactive” and the cell number change was 11.8%. In the case of `CC1=CN2C(=N)/C(=C/c3ccc([N+](=O)[O-])o3)C(=O)N=C2S1`, the Potency was 14.6 µM (active) and the cell number change was -16.4%. For the compound `CCOC(=O)c1ccc(NC(=O)CCc2nc(-c3ccc(C)cc3)no2)cc1`, the Potency entry is “inactive”. Regarding `COC(=O)CN(c1cccc(OC)c1)S(C)(=O)=O`, the Potency is 16.4 µM (active) and the cell number change was -6.69%. As to `Cn1c(-c2ccccn2)[n+](C)c2ccccc21`, the Potency result was “inactive” and the cell number change amounted to 8.68%. For `CC(=O)N(CCC(c1ccco1)C(C)C)Cc1ccc(OC(C)C)cc1` (stereo not given), the Potency entry was “inactive” and the cell number change worked out at -2.37%. `O=C(Nc1ccc(F)cc1)c1cccc(N2C(=O)C3C4C=CC(C4)C3C2=O)c1` (stereo not given): the Potency result was “inactive” and the cell number change was -17.9%. As for `Cc1ccccc1-n1c(Cn2c(=O)sc3ccccc32)nnc1SCC(=O)N1CCOCC1`, the Potency entry is “inactive” and the cell number change worked out at -4.41%. Regarding `COc1cccc(C(c2c(NC(=O)c3ccco3)sc(C)c2C)N2CCOCC2)c1` (stereo not given), the Potency was 20.6 µM (active) and the cell number change was -13.8%. In the same order, the values of `O=C1NC(=O)N(Cc2ccccc2)C1=O` are “inactive” and -0.926%. On the same counts, the results for `CN(C)CCN(C(=O)c1ccc(C(=O)c2ccccc2)cc1)c1nc2cc3c(cc2s1)OCO3` are “inactive” and 29%. Turning to `O=C(Nc1cccc(OC(=O)c2ccc(Br)o2)c1)c1ccccc1`, the Potency entry is “inactive” and the cell number change was 11.8%. For `O=C(OCCOCCN=C1NS(=O)(=O)c2ccccc21)C1CC(=O)N(c2ccccc2)C1` (stereo not given), the Potency is 8.2 µM (active). For `NC(=O)C1(N2CCCCC2)CCN(C(=O)CSc2nc3ccccc3s2)CC1`, the Potency entry is “inactive” and the cell number change was -22.8%. On the same counts, the results for `Cc1ccc(-c2nc(C#N)c(NCCN3CCCCC3)o2)cc1` are “inactive” and 1.25%. Regarding `CCc1ccc(-c2cc(C)no2)cc1S(=O)(=O)N1CCOc2ccccc21`, the Potency was 16.4 µM (active) and the cell number change was determined as -0.472%. In the same order, the values of `O=C(CN(C(=O)c1csnn1)c1cccc(F)c1)NCc1ccc2c(c1)OCO2` are “inactive” and 8.12%.

As to `Cn1c2ccccc2c(=O)c2ccc(C#Cc3ccc(N)cc3)cc21`, the Potency result was “inactive” and the cell number change came to 2.27%.

With `O=c1cc(CN2CCOCC2)c2cc(Cl)c(O)cc2o1`, the Potency entry is “inactive” and the cell number change was -11.3%.

Regarding `CCc1[nH]nc(C(=O)N2CCCC(Nc3cccc(F)c3)C2)c1C` (stereo not given), the Potency result was “inactive” and the cell number change was found to be 0.697%. Consider `COc1ccc(S(=O)(=O)Oc2ccccc2C(=S)N2CCOCC2)cc1`, for which the Potency was 1.46 µM (active) and the cell number change was found to be -29.9%. For the compound `Cc1ccc(S(=O)(=O)N2CCC(C(=O)OCC(=O)N3CC(=O)Nc4ccccc43)CC2)cc1`, the Potency entry was “inactive” and the cell number change is 8.87%. `Cc1ccccc1CCN(C(=O)CN1C(=O)c2ccccc2S1(=O)=O)C(C(=O)NCC1CCCO1)c1ccncc1` (stereo not given): the Potency entry was “inactive” and the cell number change was -7.43%.

Regarding `COc1ccccc1C(=O)N/N=C(\C)CC(=O)Nc1ccc2c(c1)OCCO2`, the Potency is 16.4 µM (active) and the cell number change worked out at 22.4%. Regarding `Cc1ccc(S(=O)(=O)C(CCC(=O)N2CCOCC2)S(=O)(=O)c2ccc(C)cc2)cc1`, the Potency result was “inactive” and the cell number change amounted to -12.5%. For `CCC(=O)Oc1ccc2oc(=O)cc(C)c2c1`, the Potency result was “inactive” and the cell number change was -1.41%.

In the case of `Cc1nc(C)n(C(C)CC(=O)O)n1` (stereo not given), the Potency entry was “inactive” and the cell number change came to -20%.

On to `CC1CN(C(=O)c2cccc(C(=O)N3CC(C)OC(C)C3)c2)CC(C)O1` (stereo not given), for which the Potency was 18.4 µM (active) and the cell number change is 7.82%. As for `O=C1Nc2ccccc2N(O)N1c1cc(-c2cccc(Cl)c2)no1`, the Potency result was “inactive”. As to `Cn1cc(S(=O)(=O)N2CCOCC2)cc1C(=O)Nc1ccc(Cl)cc1`, the Potency entry is “inactive” and the cell number change is 5.48%. For the compound `CCOC(=O)COc1ccccc1C(=O)c1cnn(-c2ccccc2)c1`, the Potency result is “inactive” and the cell number change amounted to 3.88%.
